# Measurements published in PubChem BioAssay AID624296 (National Center for Advancing Translational Sciences (NCATS), 2012).
# About 9,900 (2.8%) of roughly 350,000 compounds were called active. Not shown: some 15% with an inconclusive outcome. This is one part of a sample in which actives are shown more often than they occur. Unmarked numbers belong to inactive results. Calls follow the shape of the dose curve; as a rule, active = well fitted activation curve with a large enough effect; inconclusive = small, poorly fitted or top-dose-only effect; inactive = no such curve, though single readings can be large or run the other way.
# Assay: A quantitative high throughput screen for small molecules that induce DNA re-replication in MCF 10a normal breast cells. Also: nearly all actives have a fitted effect of over 50% in size. As to activity, positive = re-replication: % of control where 0% means no effect.
# Conditions: MCF 10A DNA re-replication, Hoechst nuclear intensity, 48 h; series mostly up to 46.1 µM; activity, positive = re-replication: at the top concentration
# Potency is read from the fitted curve at half-maximal effect.
SMILES,"activity, positive = re-replication",Potency
CC(=O)c1ccc(NC(=O)c2sc3nc4n(c(=O)c3c2C)CCCCC4)cc1,13.7%,
Cc1ccc(C(=O)NNC(=O)CSc2nnc3ccccn23)cc1,5.99%,
Cc1cc(C)cc(NC(=O)CN2C(=O)c3ccccc3C2=O)c1,-6.92%,
CC(=O)Nc1ccc(N2CCOCC2)c(C(=O)Nc2cccc(C)c2)c1,0.446%,
CCn1nc(NC(=O)c2ccco2)c2cc3ccc(C)cc3nc21,,8.91 µM (active)
Cc1nn(Cc2ccccc2)c2c1C(c1ccccc1)C(C#N)=C(N)O2 (centres undefined),-2.92%,
CC1CCN(C(=S)c2cccc(O)c2)CC1,,1.46 µM (active)
CCCCC(=O)N/N=C(\C)CC(=O)Nc1cc(Cl)ccc1OC,-0.526%,
COc1cccc(C(=O)Nc2ccc(N3CCN(C(=O)c4ccco4)CC3)cc2)c1,,20.6 µM (active)
Cc1ccc(C)c(NC(=O)COC(=O)c2nn(C)c(=O)c3ccccc23)c1,-0.108%,
O=c1cc(N2CCN(Cc3ccccc3)CC2)c(-c2ccccc2)n[nH]1,1.62%,
CCOC(=O)c1cc2c(=O)n3ccccc3nc2n(CC(C)C)c1=NC(=O)c1c(-c2c(F)cccc2Cl)noc1C,,3.26 µM (active)
COc1cccc(C(=O)Nc2ccc(NC(=O)c3ccco3)cn2)c1,2.33%,
CN(CCc1ccccc1)C(=O)c1cccc(NC(=O)Cc2cccc(NC(=O)C3CCCN(C(=O)CCc4ccccc4)C3)c2)c1 (centres undefined),3.16%,
COc1ccccc1C(CNC(=O)c1ccc(C)c(S(=O)(=O)N2CCCCC2)c1)N(C)C (centres undefined),-2.66%,
Cc1cccc(C(=O)OCC(=O)NC(C)C2CC3CCC2C3)c1O (centres undefined),-1.59%,
COc1ccc(N(Cc2cc3cc(OC)ccc3[nH]c2=O)S(C)(=O)=O)cc1,2.63%,
Cc1ccc(N2NC(=O)/C(=C/C=C/c3ccco3)C2=O)cc1C,,23.1 µM (active)
O=C(O)CCC(=O)N(Cc1ccccc1)Cc1ccccc1,,0.731 µM (active)
O=C(NCCC1CCCCN1S(=O)(=O)c1cccs1)C(=O)Nc1ccc(F)cc1F (centres undefined),,11.6 µM (active)
O=C(Nc1ccnc(-c2ccncc2)n1)c1cccs1,,0.259 µM (active)
CSc1ncccc1C(=O)Nc1cccc(S(=O)(=O)N2CCOCC2)c1,7.68%,
CC(C)Oc1ccc(CCC(=O)NNC(=S)NCc2ccccc2)cc1,0.118%,
COc1ccccc1S(=O)(=O)NCc1ccc(C(=O)N(C)Cc2ccc(F)cc2)cc1,-3.7%,
COc1cccc(C(=O)NNC(=O)/C=C/c2ccccc2)c1,3.32%,

SMILES,"activity, positive = re-replication",Potency
O=C(Nc1cc(-c2ccccc2)nn1-c1ccccc1F)c1ccc([N+](=O)[O-])cc1,8.57%,
Cc1ccc(NC(=O)CCNC(=O)c2ccc([N+](=O)[O-])cc2)cc1S(=O)(=O)N1CCOCC1,13.8%,
O=C(N[C@@H](Cc1c[nH]c2ccccc12)C(=O)O)OCC1c2ccccc2-c2ccccc21,10.8%,
O=C(OCc1ccc(Br)cc1)c1cccc(-c2nnc(-c3ccccc3)o2)c1,4%,
C#Cc1ccc([C@@H]2C=C(C(=O)O)O[C@H](OCCCCO)C2)cc1,-5.28%,
N#Cc1c(C(F)(F)F)cc(-c2ccc(Cl)cc2)nc1SCC(=O)O,4.38%,
O=C(CCC(=O)N1CCN(S(=O)(=O)c2ccc(Cl)cc2)CC1)NCc1cccc(C(F)(F)F)c1,7.94%,
Cc1noc(C)c1COc1ccc(C(=O)NCCOc2ccccc2)cc1,-5.83%,
COC(=O)c1c(NC(=O)CCCC(=O)O)sc2c1CCCCC2,-2.78%,
COC(=O)c1c(NC(=O)c2cccs2)sc2c1CCCC2,6.88%,
COc1ccc(NC(=O)[C@H](NC(=O)[C@@H]2Cc3ccccc3CN2)c2ccccc2)cc1,1.04%,
CCC(C)c1ccc(NC(=O)COC(=O)C2CCCC2)cc1 (centres undefined),-2.86%,
CCOc1cc(NS(=O)(=O)c2ccc(OC)cc2)c(OCC)cc1NC(C)=O,12.6%,
O=C(O)c1ccc(NC(=O)C2CCCCC2)cc1,0.989%,
COc1nc(-c2ccc(Cl)cc2)ccc1-c1noc(-c2cccs2)n1,,6.51 µM (active)
CCN(CC(=O)Nc1ccc(OC)cc1)C(=O)CSCc1ccc(C)cc1,4.68%,
CC1CCCCC1NC(=O)COC(=O)Cc1ccc(Cl)cc1 (centres undefined),-4.72%,
COc1ccc(Cl)cc1NC(=O)CCN1CCOCC1,-2.83%,
COc1ccc(Nc2ccc([N+](=O)[O-])cn2)cn1,-2.54%,
O=C(CSc1cccc[n+]1[O-])c1ccc(Cl)cc1,-1.47%,
CC(C)N(C(=O)c1ccc(-c2ccccc2F)cc1)C(C)C,-4.52%,
COc1cccc(CNC(C)C(=O)Nc2ccc(S(=O)(=O)N3CCCC3)cc2)c1 (centres undefined),5.52%,
Cc1ccc(S(=O)(=O)N2CCN(C(=O)Cn3c(=O)cnc4ccccc43)CC2)c(C)c1,-0.758%,
O=C(Nc1ccccc1-c1ccccc1)c1cccs1,-3.72%,
